Molecules are shown by their SMILES. Potency and affinity values are given separately. The source made the active and inactive calls.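 Rule for the calls: active = fitted half-maximal concentration for loss of cell signal no higher than twice the top valid tested concentration; inconclusive = flat curve at 30 to 70% inhibition, or poor fit; inactive = flat within 30%, signal rise, or potency above limit.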

This test in a line: MDA-MB-231 cell growth inhibition, dose response, cytotoxicity control for RAD54 inhibitor project, CellTiter-Glo luminescence, cherry-pick (AID 651692).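 Note: more negative values mean stronger loss of viable cell signal.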 Conditions: MDA-MB-231 viability, 24 h; series mostly up to 26 µM. (In general: ATP-based viability assays read luminescence as a measure of living cells.)
Regarding `NC(=O)C1CCN(c2nc(-c3cccnc3)cs2)CC1`, the result was inactive.

On to `c1c[nH]c(CN2CCN(Cc3ncc[nH]3)CC2)n1`, for which the outcome was inactive.

Regarding `CN(C)CCNC(=O)c1cccc(-c2cnc3c(NC=O)cc(-c4cccc(F)c4)cn23)c1`, the result was inactive.

Take `Clc1ccc2[nH]c3c(NCCCN4CCOCC4)ncnc3c2c1`: the result was inactive.

For the compound `CCN(CC)S(=O)(=O)c1ccc(Cl)c(C(=O)Nc2nnc(C)s2)c1`, the result was inactive.

For the compound `CCCN(CCC)CCCNC(=O)c1cc2c(=O)n(C)c3ccccc3c2n1C`, the compound was called inactive.

Regarding `C=CCN1C(=O)C(C)(C)Nc2ccccc21`, the outcome was inactive.

With `O=C(NCCCN1CCOCC1)c1cnn2c(-c3ccccc3)cc(-c3ccccc3)nc12`, the call was inactive.

On to `CN(C)CCCNc1nc2cc(-c3ccc4c(ccn4C)c3)sc2c(=O)n1C`, for which the outcome was inactive.

With `CCN1CCN(c2nn3c(=O)c4ccccc4nc3c3ccccc23)CC1`, the compound was called inactive.

In the case of `CCOC(=O)c1c(NC(=O)c2ccc(S(=O)(=O)N3CCOCC3)cc2)sc2c1CCN(C)C2`, the result was inactive.

`O=C(CN1CCCCC1)n1c2ccccc2c2ccccc21`: the compound was called inactive.

On to `O=C(Nc1cccc([N+](=O)[O-])c1)c1cc(S(=O)(=O)N2CCOCC2)cs1`, for which the compound was called inactive.

`COc1ccc(-c2cc(NC=O)c3ncc(-c4cccc(C(=O)NCCN(C)C)c4)n3c2)cn1`: the compound was classed as inactive.

`CCCN(CCC)CCCNC(=S)Nc1ccc2nc(N3CCN(C)CC3)cc(C)c2c1`: the compound was classed as inactive.

Regarding `COc1cccc2sc3cc(NCCCN4CCOCC4)ccc3c(=O)c12`, the outcome was inactive.

As to `O=C(CN1CCCC1)Nc1ccc(-c2nc3cc(NC(=O)CN4CCCC4)ccc3o2)cc1`, the outcome was inactive.

`CN1CCN(CCNC(=O)c2cc3c(=O)n(C)c4ccccc4c3n2C)CC1`: the compound was classed as inactive.

Take `COc1ccc(C(=O)CN2CCN(CCN3C(=O)c4cccc5cccc(c45)C3=O)CC2)cc1`: the result was inactive.

Regarding `CCOC(=O)c1cnc2ccc(OC)cc2c1Nc1ccc(N2CCN(C)CC2)cc1`, the compound was called inactive.

Consider `OCCNc1nc(Nc2ccc(O)cc2)nc2ccccc12`, for which the outcome was inactive.

`COc1cc2[nH]c3c(=O)n(CCN4CCCCC4)cnc3c2cc1OC`: the compound was classed as inactive.

As to `CCCN1CCN(CCCNC(=S)Nc2ccc3nc(N4CCN(CC)CC4)cc(C)c3c2)CC1`, the outcome was inactive.

Turning to `CC(=O)Nc1ccc2cc3ccc(NC(C)=O)cc3nc2c1`, the result was inactive.

In the case of `COc1cccc(-c2nc(NCCN3CCOCC3)c3ccccc3n2)c1O`, the compound was classed as inactive.

In the case of `CCOC(=O)c1cnc2c(CC)cccc2c1NCCCN1CCOCC1`, the compound was called inactive.

Take `CCN(CC)CCCNc1nc(-c2ccccc2)nc2ccccc12`: the compound was classed as inactive.

Take `Cc1ccc2oc(=O)c3cc(C(=O)NCCCN4C(C)CCCC4C)sc3c2c1` (centres undefined): the result was inactive.

For the compound `O=C1C(c2ccc(F)cc2)N(C2CCCCC2)C(=O)CN1C1CCCC1` (centres undefined), the outcome was inactive.

Consider `CSc1nc(SCC(N)=O)c2c3c(sc2n1)CN(C)CC3`, for which the outcome was inactive.

With `CN(C)CCSc1nc(N)c2c3c(sc2n1)CN(C)CC3`, the result was inactive.

Consider `CCN1CCN(CCCNC(=O)c2cc3c(=O)[nH]c4ccccc4c3s2)CC1`, for which the outcome was inactive.

Regarding `Cc1cccc(-c2cc(N3CCCN(C)CC3)n3nccc3n2)c1`, the result was inactive.

Regarding `CCCN1CCN(C(=S)Nc2ccc3nc(N4CCN(CC)CC4)cc(C)c3c2)CC1`, the compound was classed as inactive.

For the compound `CN1CCCN(c2cc(-c3ccc4ccccc4c3)nc3ccnn23)CC1`, the outcome was inactive.

For the compound `CCNC1CCC(Nc2ccnc3cc(Cl)ccc23)CC1` (centres undefined), the compound was called inactive.

With `NCc1csc(Nc2nncc3ccccc23)n1`, the compound was classed as inactive.

On to `Cc1cc(NCCCN(C)C)n2c(nc3ccccc32)c1C#N`, for which the result was inactive.

With `COc1cccc(-c2cc3nc(NCCN4CCCC4)n(C)c(=O)c3s2)c1`, the call was inactive.

The values above are taken from PubChem BioAssay AID651692 (Broad Institute, 2012).
